Source: PubChem (NMMLSC)
GSH bead fluor: GSH bead compound fluorescence profile; fluorescence (KMESF) at 10 µM; GSH beads flow cytometry, compound fluorescence 488/530 nm; active compounds read high; 190,000 tested, 0.25% active; in the data active = fluorescence above about 89;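 also: glutathione beads carrying GST-tagged Bcl family fusion proteins plus one bare bead set; values are compound well signal with DMSO vehicle wells as background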
RGS16-Gao: regulators of human RGS16-Galphao interaction | O15492+P09471 | bead-based flow cytometry RGS16-Galphao binding, fluorescence; actives lie on both sides | binding response (% of control), % at 10 µM | 220,000 tested, 0.38% active | AID 1441;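 also: Galphao activated by GDP with aluminum fluoride before binding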
Target sequence (O15492 whole entry, looked up): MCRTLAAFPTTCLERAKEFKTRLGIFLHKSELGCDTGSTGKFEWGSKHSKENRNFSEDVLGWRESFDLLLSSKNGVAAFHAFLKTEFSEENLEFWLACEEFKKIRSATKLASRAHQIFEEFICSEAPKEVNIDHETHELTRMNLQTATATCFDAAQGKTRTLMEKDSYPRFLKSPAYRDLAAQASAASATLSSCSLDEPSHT
Target sequence (P09471 whole entry, looked up): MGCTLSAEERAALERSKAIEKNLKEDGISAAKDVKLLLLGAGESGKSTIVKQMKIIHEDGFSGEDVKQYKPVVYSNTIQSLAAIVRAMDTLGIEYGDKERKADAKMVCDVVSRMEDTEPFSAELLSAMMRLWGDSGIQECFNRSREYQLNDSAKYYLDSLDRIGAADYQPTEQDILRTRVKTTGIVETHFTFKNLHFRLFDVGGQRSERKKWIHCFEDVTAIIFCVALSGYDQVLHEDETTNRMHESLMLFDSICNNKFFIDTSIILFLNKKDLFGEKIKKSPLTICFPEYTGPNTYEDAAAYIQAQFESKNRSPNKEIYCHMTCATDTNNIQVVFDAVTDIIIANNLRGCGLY
RGS7-Gao reg: modulates binding of RGS7 to human Galphao | AID 1439 | binding response (% of control), % at 10 µM | Multiplexed bead flow cytometry; actives lie on both sides | 220,000 tested, 0.35% active; in the data active = binding response below about 49% or above about 150%; inconclusive = no clear call, values can overlap the other calls; inactive = in between;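 also: fluorescent Galphao held in activated GDP-AlF4 state binding bead-coupled RGS7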
Target sequence (P09471 whole entry, looked up): as above
RGS8-Gao reg: modulates binding of RGS8 to human Galphao; AID 1423; 220,000 tested, 0.34% active; P09471; multiplexed bead flow cytometry; actives lie on both sides; response (percent of control binding), % at 10 µM; in the data active = response below about 60% or above about 140%; inactive = in between;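 also: Galphao activated as the GDP aluminium fluoride complex binding bead-coupled RGS8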
Avidin fluor: avidin bead compound fluorescence profile; 220,000 tested, 0.38% active; fluorescence (KMESF) at 10 µM; AID 1775; Avidin beads, compound fluorescence 488/530 nm, flow cytometry; active compounds read high; in the data active = fluorescence above about 47
RGS4-Gao reg: modulates binding of RGS4 to human Galphao | P09471 | Multiplexed bead flow cytometry; actives lie on both sides | binding response (% of control), % at 10 µM | 220,000 tested, 0.33% active | AID 1415; in the data active = binding response below about 49% or above about 150%; inactive = in between;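 also: fluorescent Galphao activated with aluminum fluoride binding bead-coupled RGS4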
RGS-Gao: regulators of human RGS4-Galphao interaction. multiplexed bead flow cytometry, RGS–Galpha-o binding. shares compounds with RGS16-Gao. 1,600 tested, 99% active. RGS4–Galpha-o binding response, % at 10 µM;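 also: fluorescently labeled Galpha-o bound to GDP with aluminium fluoride binding biotinylated RGS beads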
Biotin-avidin: counter-screen: compounds disrupting biotin binding to avidin beads. 1,700 tested, under 10 active. streptavidin beads, fluorescein-biotin binding, flow cytometry. inhibition, % at 10 µM. AID 1783. shares compounds with RGS16-Gao;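 active = inhibition above 50%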;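 also: median green fluorescence of gated singlet beads compared with DMSO control wells; 0% = DMSO wells and 100% = complete loss of bead fluorescence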
RGS8-Gao single: RGS8-Galphao interaction regulation, single point confirmation; shares compounds with RGS16-Gao; bead-based flow cytometry RGS8-Galphao binding, fluorescence; actives lie on both sides; binding response (% of control), % at 10 µM; 1,700 tested, 3% active; AID 1836; in the data active = binding response below about 72% or above about 130%; inactive = in between;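 also: Galphao activated as GDP AlF4 complex before binding bead RGS8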
RGS7-Gao confirm: confirmation of regulators of human RGS7-Galphao interaction. bead-based flow cytometry RGS7-Galphao binding; actives lie on both sides. shares compounds with RGS16-Gao. response (percent of control binding), % at 10 µM. 1,700 tested, 7.8% active; in the data active = response below about 75% or above about 130%; inactive = in between;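 also: fluorescent Galphao activated with GDP and aluminum fluoride binding bead-coupled RGS7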
RGS16-Gao single: confirmation of regulators of human RGS16-Galphao interaction. response (% of control binding), % at 10 µM. shares compounds with RGS16-Gao. 1,700 tested, 4% active. bead-based flow cytometry, RGS16-Galphao binding; actives lie on both sides; in the data active = response below about 74% or above about 130%; inactive = in between;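 also: Galphao activated as the GDP aluminium fluoride complex binding bead-coupled RGS16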
RGS4-Gao single: confirmation of regulators of human RGS4-Galphao interaction; shares compounds with RGS16-Gao; RGS4-Galphao binding, multiplexed bead flow cytometry; actives lie on both sides; binding response (% of control), % at 10 µM; 1,700 tested, 4% active; AID 1840; in the data active = binding response below about 74% or above about 130%; inactive = in between
RGS19-Gao conf: RGS19-Galphao interaction regulation, single point confirmation | shares compounds with RGS16-Gao | response (percent of control binding), % at 10 µM | bead-based flow cytometry RGS19-Galphao binding; actives lie on both sides | 1,700 tested, 5% active; in the data active = response below about 50% or above about 160%; inactive = in between;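 also: 100% = no compound control and 0% = blank background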
* marks the source's active call; other numbers are inactive results; ? = inconclusive; . = not tested or not shown; [ ] = dose if it differs, or a comment. A selection: hits, their analogues and other compounds. The true share with any hit is near 1.2%. Unless noted, no rule for the calls is given here.

SMILES	GSH bead fluor	RGS16-Gao	RGS7-Gao reg	RGS8-Gao reg	Avidin fluor	RGS4-Gao reg	Biotin-avidin	RGS8-Gao single	RGS7-Gao confirm	RGS16-Gao single	RGS4-Gao single	RGS19-Gao conf	others
Oc1[nH]c2ccccc2c1N=Nc1ccccc1	.	103.8	?	101.4	9	100.3	.	.	.	.	.	.
O=C(NC1(C(F)(F)F)NC(=O)N(Cc2cccnc2)C1=O)c1ccccc1 (stereo unspecified)	28	38.9	41.6*	52.1*	2	46.2*	0.0	98.9	104.3	102.5	102.3	96.7
O=C(NCCNC(=O)C1CC2CCC1C2)C1CC2CCC1C2 (stereo unspecified)	36	111.0	186.2*[activator]	100.0	229*	122.6	-0.9	99.6	96.4	97.7	96.1	100.4	RGS-Gao=122.6*
CC1Cc2ccccc2N1C(=S)NC(=O)C1(C)CC1(Cl)Cl (stereo unspecified)	15	7.2*	13.3*	30.8*	4	8.4*	-0.1	98.8	99.3	100.5	101.2	98.5
CCOC(=O)N1CCN(C(=O)CCCn2c(=S)[nH]c3ccccc3c2=O)CC1	45	.	.	.	.	.	0.4	102.2	98.2	106.8	102.8	102.5
O=C(NCc1ccco1)c1ccc(COc2ccc(Cl)cc2)cc1	6	11.7*	85.1	75.4	8	89.0	0.2	98.5	101.1	98.0	100.1	91.1	RGS-Gao=89.0*
Cc1ccc(S(=O)(=O)/N=C(/Nc2ccc3[nH]c(=O)[nH]c3c2)c2ccc(F)cc2)cc1	14	100.4	152.4*[activator]	99.3	37	104.4	-0.7	106.8	102.1	117.3	104.6	115.5	RGS-Gao=104.4*
Cc1ccc(C(=O)Nc2ccc(S(=O)(=O)N3CCOCC3)cc2)cc1	22	104.4	365.2*[activator]	93.9	227*	150.8*[activator]	-0.3	100.2	100.8	105.8	104.6	109.8
CCNc1ccc2noc3c2c1C(=O)c1ccccc1-3	14	42.7	45.6*	55.0*	7	46.6*	0.1	68.8*	62.9*	65.8*	68.8*	115.9
Cc1ccc(S(=O)(=O)Nc2nc3cc(C)c(C)cc3[nH]2)cc1	18	154.7	102.3	114.0	10	105.5	.	.	.	.	.	.
Nc1ccc(-c2nc3c(Cl)cc(N)cc3[nH]2)cc1	2	89.2	26.5*	63.1	1	77.7	0.7	103.1	99.8	106.7	101.5	128.0	RGS-Gao=77.7*
CN(Cc1ccccc1)c1nc(-c2cccc([N+](=O)[O-])c2)nc2ccccc12	9	109.3	102.9	103.8	17	99.6	.	.	.	.	.	.
C/C(=N/NC(=O)c1cc(O)c(O)c(O)c1)c1ccc([N+](=O)[O-])cc1	9	-2.4*	6.2*	8.8*	0	21.3*	-0.4	81.5	76.1	83.2	89.7	82.5
Cc1ccc(Nc2nnc(-c3ccncc3)s2)c(Br)c1	19	99.7	98.8	102.4	12	103.0	.	.	.	.	.	.
CC1(CC(=O)N/N=C/c2cc3c(cc2Br)OCO3)OCCO1	20	110.3	107.5	111.2	24	106.1	.	.	.	.	.	.
Cc1ccc(C(=O)NCC(=O)OCC(=O)c2ccc3c(c2)NC(=O)CO3)cc1C	12	95.9	98.5	100.0	10	102.0	.	.	.	.	.	.
CC1CCN(C(=O)COc2cccc3c2CCN(C)C3=O)CC1	12	99.6	97.7	100.8	22	101.9	.	.	.	.	.	.
COc1ccc(CN(C)CC(=O)Nc2sc3c(c2C#N)CCC3)c(OC)c1	12	103.0	97.5	103.5	10	101.1	.	.	.	.	.	.
CCOc1ccc(N(CC(=O)Nc2ccccc2)S(C)(=O)=O)cc1	8	-46.0*	85.1	81.4	7	80.4	-1.1	98.6	95.3	95.2	96.0	99.6	RGS-Gao=80.4*
CC1(C)Cc2cccc(OCC(=O)Nc3cc(C(F)(F)F)ccc3N3CCOCC3)c2O1	22	107.1	226.5*[activator]	97.0	141*	118.1	0.3	99.0	99.0	100.1	100.7	89.9	RGS-Gao=118.1*
Cc1cc(C)n(C(C[N+](=O)[O-])c2ccc(Cl)cc2)n1 (stereo unspecified)	13	89.0	92.8	88.3	7	98.6	.	.	.	.	.	.
CCN(CC)c1ccc(/C=N\N2CCN(Cc3ccc(C)cc3)CC2)cc1	20	109.3	105.6	102.8	12	104.9	.	.	.	.	.	.
CC1CC(=O)Nc2ccccc2N1C(=O)Nc1ccc(F)cc1 (stereo unspecified)	.	.	.	94.5	.	.	0.5	100.6	99.3	99.4	98.8	96.6
O=C(CCC(=O)N(CC(=O)NC1CCCCC1)Cc1cccs1)Nc1ccccn1	12	101.2	82.8	87.3	9	92.9	.	.	.	.	.	.
CCOC(=O)c1ccccc1NC(=O)CN(c1ccc(OCC)cc1)S(C)(=O)=O	12	36.1	93.1	81.8	9	90.4	.	.	.	.	.	.
COc1ccc(-n2c(C)c([N+](=O)[O-])c3ccc(O)c(CN4CCCCC4)c32)cc1	10	-307.0	78.9	91.5	8	25.0*	-0.4	100.7	108.3	100.3	103.4	83.6
O=C1Oc2ccccc2C2(O)C3CCCCCC3C12 (stereo unspecified)	9	98.9	91.8	97.9	20	94.9	.	.	.	.	.	.
CN(Cc1cn(C)nc1-c1ccccc1F)CC1CCCCO1 (stereo unspecified)	14	78.0	46.1*	66.7	0	73.7	0.1	101.4	100.0	101.9	102.5	96.6	RGS-Gao=73.7*
CCOc1cc(NS(=O)(=O)c2ccc(NC(C)=O)cc2)c(OCC)cc1NC(=O)c1cccs1	16	102.5	96.2	100.2	12	103.2	.	.	.	.	.	.
O=C(COC(=O)CC(c1ccccc1)c1ccccc1)Nc1c(F)cccc1F	3	107.5	102.2	104.3	13	101.8	.	.	.	.	.	.
